# The supplement of paper PMC8728848
# This excerpt belongs to a sample that is enriched for the strongest signals.
# B1: Arath Fbox LD (Arabidopsis thaliana) (protein)
# chain: EFSVWLEKASGKRCLMLSAMNLSIIWGDNPQYWQWIPIPESRFEKVAKLRDVCWFEIRGRTNTRVLSPRTRYSAYIVFKGVDKCYGFQNVAIEAAVGVVGQEPSRRLICFSEAIRRGRRNVVKPKQREDGWMEIELGEFFNDGGIMDNDEIEMSALETKQLNRKCGLIIQGIEIRPAKILAAASFLEQKLISEEDLNSAVDHHHHHH
# Experiments:
# Test in all cases: glycan array binding signal (z-score within array); higher = stronger binding
# Conditions in all cases: glycan notation: IUPAC condensed, linker removed
# [1] = target: Fuc(a1-2)Gal(b1-3)GalNAc(b1-3)Gal
# Outline: (§1)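 The binding signal is a Z-score computed within each array and averaged over linkers. Arrays of the same protein sequence at different concentrations or buffers were also averaged together. Data originate from 3228 arrays in the Consortium for Functional Glycomics database, kept only where the protein sequence was available.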
# [2] = target: Fuc(a1-2)Gal(b1-3)GlcNAc(b1-3)[Neu5Ac(a2-6)Gal(b1-4)GlcNAc(b1-6)]Gal(b1-4)Glc
# Outline: as §1
# [3] = target: Fuc(a1-2)[GalNAc(a1-3)]Gal(b1-3)GlcNAc(b1-2)Man(a1-3)[Fuc(a1-2)[GalNAc(a1-3)]Gal(b1-3)GlcNAc(b1-2)Man(a1-6)]Man(b1-4)GlcNAc(b1-4)GlcNAc
# Outline: as §1
# [4] = target: Fuc(a1-2)[GalNAc(a1-4)]Gal(b1-4)GlcNAc
# Outline: as §1
# [5] = target: Fuc(a1-3)[Gal(b1-4)]GlcNAc(b1-2)Man(a1-3)[Fuc(a1-3)[Gal(b1-4)]GlcNAc(b1-2)Man(a1-6)]Man(b1-4)GlcNAc(b1-4)[Fuc(a1-6)]GlcNAc
# Outline: as §1
# [6] = target: Fuc(a1-3)[Gal(b1-4)]GlcNAc(b1-3)GalNAc
# Outline: as §1
# Gal(a1-2)Gal = target: Gal(a1-2)Gal
# Outline: as §1
# Gal(a1-3)Gal(b1-3)GlcNAc = target: Gal(a1-3)Gal(b1-3)GlcNAc
# Outline: as §1
# [7] = target: Gal(a1-3)Gal(b1-3)[Fuc(a1-4)]GlcNAc(b1-2)Man(a1-3)[Gal(a1-3)Gal(b1-3)[Fuc(a1-4)]GlcNAc(b1-2)Man(a1-6)]Man(b1-4)GlcNAc(b1-4)GlcNAc
# Outline: as §1
# [8] = target: Gal(a1-3)Gal(b1-4)GlcNAc(b1-2)Man
# Outline: as §1
# [9] = target: Gal(a1-3)[Gal(a1-4)]Gal(b1-4)GlcNAc
# Outline: as §1
# Gal(b1-2)Gal = target: Gal(b1-2)Gal
# Outline: as §1
# Gal(b1-3)Gal = target: Gal(b1-3)Gal
# Outline: as §1
# [10] = target: Gal(b1-3)GlcNAc(b1-2)Man(a1-3)[GlcNAc(b1-4)][Gal(b1-3)GlcNAc(b1-2)Man(a1-6)]Man(b1-4)GlcNAc(b1-4)GlcNAc
# Outline: as §1
# [11] = target: Gal(b1-3)GlcNAc(b1-3)Gal(b1-4)[Fuc(a1-3)]GlcNAc
# Outline: as §1
# [12] = target: Gal(b1-3)[Fuc(a1-4)]GlcNAc(b1-2)Man
# Outline: as §1
# [13] = target: Gal(b1-3)[Fuc(a1-4)]GlcNAc(b1-2)Man(a1-3)[Gal(b1-3)[Fuc(a1-4)]GlcNAc(b1-2)Man(a1-6)]Man(b1-4)GlcNAc(b1-4)[Fuc(a1-6)]GlcNAc
# Outline: as §1
# Gal(b1-4)Gal = target: Gal(b1-4)Gal
# Outline: as §1
# [14] = target: Gal(b1-4)GlcNAc(b1-3)Gal(b1-4)GlcNAc(b1-3)Gal(b1-4)GlcNAc
# Outline: as §1
# [15] = target: Gal(b1-4)GlcNAc(b1-3)Gal(b1-4)GlcNAc(b1-3)Gal(b1-4)GlcNAc(b1-3)Gal(b1-4)GlcNAc(b1-2)Man(a1-3)[Gal(b1-4)GlcNAc(b1-3)Gal(b1-4)GlcNAc(b1-3)Gal(b1-4)GlcNAc(b1-3)Gal(b1-4)GlcNAc(b1-2)Man(a1-6)]Man(b1-4)GlcNAc(b1-4)[Fuc(a1-6)]GlcNAc
# Outline: as §1
# [16] = target: Gal(b1-4)GlcNAc(b1-3)Gal(b1-4)GlcNAc(b1-3)[Gal(b1-4)GlcNAc(b1-3)Gal(b1-4)GlcNAc(b1-6)]GalNAc
# Outline: as §1
# [17] = target: Gal(b1-4)GlcNAc(b1-3)Gal(b1-4)[Fuc(a1-3)]GlcNAc(b1-3)Gal(b1-4)[Fuc(a1-3)]GlcNAc
# Outline: as §1
# Gal3S(b1-4)Glc = target: Gal3S(b1-4)Glc
# Outline: as §1
# [18] = target: Gal3S(b1-4)[Fuc(a1-3)]GlcNAc6S
# Outline: as §1
# Gal3S6S(b1-4)GlcNAc = target: Gal3S6S(b1-4)GlcNAc
# Outline: as §1
# Gal4S6S(b1-4)GlcNAc = target: Gal4S6S(b1-4)GlcNAc
# Outline: as §1
# Gal6S(b1-4)GlcNAc6S = target: Gal6S(b1-4)GlcNAc6S
# Outline: as §1
# [19] = target: GalNAc(a1-3)GalNAc(b1-3)Gal(a1-4)Gal(b1-4)GlcNAc
# Outline: as §1
# GalNAc(b1-4)GlcNAc6S = target: GalNAc(b1-4)GlcNAc6S
# Outline: as §1
# GlcA(b1-6)Gal = target: GlcA(b1-6)Gal
# Outline: as §1
# [20] = target: GlcNAc(a1-4)Gal(b1-4)GalNAc
# Outline: as §1
# [21] = target: GlcNAc(b1-3)Gal(b1-4)GlcNAc(b1-3)Gal(b1-4)GlcNAc(b1-2)[GlcNAc(b1-3)Gal(b1-4)GlcNAc(b1-3)Gal(b1-4)GlcNAc(b1-6)]Man(a1-6)[GlcNAc(b1-3)Gal(b1-4)GlcNAc(b1-3)Gal(b1-4)GlcNAc(b1-2)Man(a1-3)]Man(b1-4)GlcNAc(b1-4)[Fuc(a1-6)]GlcNAc
# Outline: as §1
# [22] = target: Man(a1-2)Man(a1-2)Man(a1-3)Man
# Outline: as §1
# [23] = target: Man(a1-2)Man(a1-3)[Man(a1-6)]Man(a1-6)[Man(a1-2)Man(a1-3)]Man(b1-4)GlcNAc(b1-4)GlcNAc
# Outline: as §1
# Man(a1-6)Man = target: Man(a1-6)Man
# Outline: as §1
# [24] = target: Neu5Ac(a2-3)Gal(b1-3)GlcNAc(b1-2)Man
# Outline: as §1
# [25] = target: Neu5Ac(a2-3)Gal(b1-3)GlcNAc(b1-2)Man(a1-3)[GlcNAc(b1-4)][Neu5Ac(a2-3)Gal(b1-3)GlcNAc(b1-2)Man(a1-6)]Man(b1-4)GlcNAc(b1-4)GlcNAc
# Outline: as §1
# [26] = target: Neu5Ac(a2-3)Gal(b1-3)GlcNAc(b1-6)GalNAc
# Outline: as §1
# [27] = target: Neu5Ac(a2-3)Gal(b1-3)GlcNAc6S
# Outline: as §1
# [28] = target: Neu5Ac(a2-3)Gal(b1-3)[Neu5Ac(a2-6)]GalNAc
# Outline: as §1
# [29] = target: Neu5Ac(a2-3)Gal(b1-3)[Neu5Ac(a2-6)]GlcNAc(b1-3)[Fuc(a1-3)[Gal(b1-4)]GlcNAc(b1-6)]Gal(b1-4)Glc
# Outline: as §1
# Neu5Ac(a2-3)Gal(b1-4)Glc = target: Neu5Ac(a2-3)Gal(b1-4)Glc
# Outline: as §1
# [30] = target: Neu5Ac(a2-3)Gal(b1-4)GlcNAc(b1-2)[Neu5Ac(a2-3)Gal(b1-4)GlcNAc(b1-6)]Man(a1-6)[Neu5Ac(a2-3)Gal(b1-4)GlcNAc(b1-2)Man(a1-3)][GlcNAc(b1-4)]Man(b1-4)GlcNAc(b1-4)GlcNAc
# Outline: as §1
# [31] = target: Neu5Ac(a2-3)Gal(b1-4)GlcNAc(b1-3)Gal(b1-4)GlcNAc
# Outline: as §1
# [32] = target: Neu5Ac(a2-3)Gal(b1-4)GlcNAc(b1-3)[Neu5Ac(a2-3)Gal(b1-4)GlcNAc(b1-6)]GalNAc
# Outline: as §1
# [33] = target: Neu5Ac(a2-3)Gal(b1-4)GlcNAc(b1-6)[Gal(b1-3)]GalNAc
# Outline: as §1
# Neu5Ac(a2-6)Gal = target: Neu5Ac(a2-6)Gal
# Outline: as §1
# Neu5Ac(a2-6)Gal(b1-4)Glc = target: Neu5Ac(a2-6)Gal(b1-4)Glc
# Outline: as §1
# [34] = target: Neu5Ac(a2-6)Gal(b1-4)GlcNAc
# Outline: as §1
# [35] = target: Neu5Ac(a2-6)Gal(b1-4)GlcNAc(b1-2)[Neu5Ac(a2-6)Gal(b1-4)GlcNAc(b1-6)]Man(a1-6)[Neu5Ac(a2-6)Gal(b1-4)GlcNAc(b1-2)Man(a1-3)][GlcNAc(b1-4)]Man(b1-4)GlcNAc(b1-4)GlcNAc
# Outline: as §1
# [36] = target: Neu5Ac(a2-6)Gal(b1-4)GlcNAc(b1-3)GalNAc
# Outline: as §1
# [37] = target: Neu5Ac(a2-6)GalNAc(b1-4)GlcNAc
# Outline: as §1
# [38] = target: Neu5Ac(a2-8)Neu5Ac(a2-3)Gal(b1-4)Glc
# Outline: as §1
# [39] = target: Neu5Ac(a2-8)Neu5Ac(a2-3)Gal(b1-4)GlcNAc
# Outline: as §1
# [40] = target: Neu5Ac(a2-8)Neu5Ac(a2-8)Neu5Ac(a2-8)Neu5Ac(a2-3)[GalNAc(b1-4)]Gal(b1-4)Glc
# Outline: as §1
# [41] = target: Neu5Ac9Ac(a2-3)Gal(b1-3)GlcNAc
# Outline: as §1
# [42] = target: Neu5Gc(a2-3)Gal(b1-3)[Fuc(a1-4)]GlcNAc
# Outline: as §1
# [43] = target: Neu5Gc(a2-3)Gal(b1-4)GlcNAc(b1-3)Gal(b1-4)GlcNAc(b1-2)Man(a1-3)[Neu5Gc(a2-3)Gal(b1-4)GlcNAc(b1-3)Gal(b1-4)GlcNAc(b1-2)Man(a1-6)]Man(b1-4)GlcNAc(b1-4)GlcNAc
# Outline: as §1
# Neu5Gc(a2-6)GalNAc = target: Neu5Gc(a2-6)GalNAc
# Outline: as §1
# [44] = target: Neu5Gc(a2-8)Neu5Gc(a2-3)Gal(b1-4)GlcNAc(b1-3)Gal(b1-4)GlcNAc
# Outline: as §1
binder,measurement,setting,value
B1,glycan array binding signal (z-score),[1],-0.344
same,glycan array binding signal (z-score),[2],-0.52
same,glycan array binding signal (z-score),[3],-0.597
same,glycan array binding signal (z-score),[4],0.47
same,glycan array binding signal (z-score),[5],2.04
same,glycan array binding signal (z-score),[6],-0.455
same,glycan array binding signal (z-score),Gal(a1-2)Gal,-0.171
same,glycan array binding signal (z-score),Gal(a1-3)Gal(b1-3)GlcNAc,9.37
same,glycan array binding signal (z-score),[7],2.84
same,glycan array binding signal (z-score),[8],-0.233
same,glycan array binding signal (z-score),[9],1.55
same,glycan array binding signal (z-score),Gal(b1-2)Gal,2.67
same,glycan array binding signal (z-score),Gal(b1-3)Gal,-0.517
same,glycan array binding signal (z-score),[10],-0.473
same,glycan array binding signal (z-score),[11],-0.574
same,glycan array binding signal (z-score),[12],4.02
same,glycan array binding signal (z-score),[13],2.55
same,glycan array binding signal (z-score),Gal(b1-4)Gal,1.31
same,glycan array binding signal (z-score),[14],0.403
same,glycan array binding signal (z-score),[15],-0.558
same,glycan array binding signal (z-score),[16],-0.532
same,glycan array binding signal (z-score),[17],-0.413
same,glycan array binding signal (z-score),Gal3S(b1-4)Glc,4.4
same,glycan array binding signal (z-score),[18],3.79
same,glycan array binding signal (z-score),Gal3S6S(b1-4)GlcNAc,2.51
same,glycan array binding signal (z-score),Gal4S6S(b1-4)GlcNAc,-0.39
same,glycan array binding signal (z-score),Gal6S(b1-4)GlcNAc6S,0.739
same,glycan array binding signal (z-score),[19],-0.368
same,glycan array binding signal (z-score),GalNAc(b1-4)GlcNAc6S,-0.574
same,glycan array binding signal (z-score),GlcA(b1-6)Gal,1.15
same,glycan array binding signal (z-score),[20],0.26
same,glycan array binding signal (z-score),[21],0.126
same,glycan array binding signal (z-score),[22],-0.56
same,glycan array binding signal (z-score),[23],-0.337
same,glycan array binding signal (z-score),Man(a1-6)Man,2.7
same,glycan array binding signal (z-score),[24],2.03
same,glycan array binding signal (z-score),[25],-0.462
same,glycan array binding signal (z-score),[26],-0.64
same,glycan array binding signal (z-score),[27],-0.302
same,glycan array binding signal (z-score),[28],-0.264
same,glycan array binding signal (z-score),[29],-0.662
same,glycan array binding signal (z-score),Neu5Ac(a2-3)Gal(b1-4)Glc,-0.473
same,glycan array binding signal (z-score),[30],-0.407
same,glycan array binding signal (z-score),[31],-0.587
same,glycan array binding signal (z-score),[32],-0.595
same,glycan array binding signal (z-score),[33],-0.599
same,glycan array binding signal (z-score),Neu5Ac(a2-6)Gal,2.83
same,glycan array binding signal (z-score),Neu5Ac(a2-6)Gal(b1-4)Glc,0.791
same,glycan array binding signal (z-score),[34],-0.052
same,glycan array binding signal (z-score),[35],0.015
same,glycan array binding signal (z-score),[36],-0.324
same,glycan array binding signal (z-score),[37],-0.53
same,glycan array binding signal (z-score),[38],-0.516
same,glycan array binding signal (z-score),[39],-0.254
same,glycan array binding signal (z-score),[40],0.508
same,glycan array binding signal (z-score),[41],3.71
same,glycan array binding signal (z-score),[42],-0.502
same,glycan array binding signal (z-score),[43],-0.554
same,glycan array binding signal (z-score),Neu5Gc(a2-6)GalNAc,-0.28
same,glycan array binding signal (z-score),[44],-0.404
